Legend:
Test in all cases: log2 ratio of Biotin-Ahx-Ub-VS probe labelling (fragment/DMSO); higher = less target engagement (more negative = stronger competition), active = hit call of the paper (q ≤ 0.05, log2 ratio ≤ -1)
Conditions in all cases: compound concentration: 200 uM; treatment time: 3 h
[1] = target: T1, USP42 (UniProt Q9H9J4)
T1 sequence (whole entry): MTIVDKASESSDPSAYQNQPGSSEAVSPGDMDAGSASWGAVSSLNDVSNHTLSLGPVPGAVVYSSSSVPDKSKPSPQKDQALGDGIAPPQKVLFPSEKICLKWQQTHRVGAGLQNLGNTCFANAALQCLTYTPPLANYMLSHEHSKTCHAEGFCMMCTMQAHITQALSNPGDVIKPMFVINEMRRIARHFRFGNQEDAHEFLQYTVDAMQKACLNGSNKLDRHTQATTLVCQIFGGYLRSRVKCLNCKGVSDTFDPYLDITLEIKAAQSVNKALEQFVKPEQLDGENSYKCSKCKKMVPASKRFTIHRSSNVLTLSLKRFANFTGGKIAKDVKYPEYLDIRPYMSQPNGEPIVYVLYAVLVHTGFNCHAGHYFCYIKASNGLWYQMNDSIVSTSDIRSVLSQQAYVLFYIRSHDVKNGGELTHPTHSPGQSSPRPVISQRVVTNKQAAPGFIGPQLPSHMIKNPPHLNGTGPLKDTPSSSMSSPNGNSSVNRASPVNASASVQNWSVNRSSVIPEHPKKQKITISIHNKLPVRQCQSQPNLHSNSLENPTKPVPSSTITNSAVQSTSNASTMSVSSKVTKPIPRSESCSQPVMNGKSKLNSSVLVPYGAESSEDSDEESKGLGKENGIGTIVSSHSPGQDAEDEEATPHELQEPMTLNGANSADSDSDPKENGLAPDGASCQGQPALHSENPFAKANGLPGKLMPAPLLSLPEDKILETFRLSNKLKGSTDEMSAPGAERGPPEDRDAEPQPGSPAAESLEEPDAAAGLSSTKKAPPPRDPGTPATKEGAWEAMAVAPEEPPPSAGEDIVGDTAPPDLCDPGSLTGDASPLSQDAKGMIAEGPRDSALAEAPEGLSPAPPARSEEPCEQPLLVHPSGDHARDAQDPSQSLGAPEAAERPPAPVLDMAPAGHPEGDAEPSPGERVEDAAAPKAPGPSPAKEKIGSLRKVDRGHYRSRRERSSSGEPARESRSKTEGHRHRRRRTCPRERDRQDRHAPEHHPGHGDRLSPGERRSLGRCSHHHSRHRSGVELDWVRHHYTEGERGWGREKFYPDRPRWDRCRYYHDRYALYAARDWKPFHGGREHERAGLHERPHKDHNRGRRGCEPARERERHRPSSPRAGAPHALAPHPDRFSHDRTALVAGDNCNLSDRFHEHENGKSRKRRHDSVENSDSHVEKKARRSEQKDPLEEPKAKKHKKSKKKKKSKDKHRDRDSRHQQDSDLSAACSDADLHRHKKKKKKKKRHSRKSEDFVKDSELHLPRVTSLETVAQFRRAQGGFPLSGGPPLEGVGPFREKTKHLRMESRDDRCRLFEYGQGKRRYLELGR
Summary of the method: (§1)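 HEK293T lysate (495 µg per sample, in Tris/CHAPS/IGEPAL buffer with protease inhibitors) was treated in triplicate with fragment at 200 µM or with DMSO for 3 h. It was then treated with Biotin-Ahx-Ub-VS (0.5 µM final) for 1 h. Labelled DUBs were NeutrAvidin-enriched, digested with LysC and trypsin, and run by diaPASEF LC-MS/MS. Spectronaut label-free quantities were global-median-normalised. Values are average log2 ratios fragment/DMSO by unpaired t-test, using proteins with ≥2 unique peptides.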

[2] = target: USP46 (UniProt P62068)
Summary of the method: as §1

[3] = target: T2, USP47 (UniProt Q96K76)
T2 sequence (whole entry): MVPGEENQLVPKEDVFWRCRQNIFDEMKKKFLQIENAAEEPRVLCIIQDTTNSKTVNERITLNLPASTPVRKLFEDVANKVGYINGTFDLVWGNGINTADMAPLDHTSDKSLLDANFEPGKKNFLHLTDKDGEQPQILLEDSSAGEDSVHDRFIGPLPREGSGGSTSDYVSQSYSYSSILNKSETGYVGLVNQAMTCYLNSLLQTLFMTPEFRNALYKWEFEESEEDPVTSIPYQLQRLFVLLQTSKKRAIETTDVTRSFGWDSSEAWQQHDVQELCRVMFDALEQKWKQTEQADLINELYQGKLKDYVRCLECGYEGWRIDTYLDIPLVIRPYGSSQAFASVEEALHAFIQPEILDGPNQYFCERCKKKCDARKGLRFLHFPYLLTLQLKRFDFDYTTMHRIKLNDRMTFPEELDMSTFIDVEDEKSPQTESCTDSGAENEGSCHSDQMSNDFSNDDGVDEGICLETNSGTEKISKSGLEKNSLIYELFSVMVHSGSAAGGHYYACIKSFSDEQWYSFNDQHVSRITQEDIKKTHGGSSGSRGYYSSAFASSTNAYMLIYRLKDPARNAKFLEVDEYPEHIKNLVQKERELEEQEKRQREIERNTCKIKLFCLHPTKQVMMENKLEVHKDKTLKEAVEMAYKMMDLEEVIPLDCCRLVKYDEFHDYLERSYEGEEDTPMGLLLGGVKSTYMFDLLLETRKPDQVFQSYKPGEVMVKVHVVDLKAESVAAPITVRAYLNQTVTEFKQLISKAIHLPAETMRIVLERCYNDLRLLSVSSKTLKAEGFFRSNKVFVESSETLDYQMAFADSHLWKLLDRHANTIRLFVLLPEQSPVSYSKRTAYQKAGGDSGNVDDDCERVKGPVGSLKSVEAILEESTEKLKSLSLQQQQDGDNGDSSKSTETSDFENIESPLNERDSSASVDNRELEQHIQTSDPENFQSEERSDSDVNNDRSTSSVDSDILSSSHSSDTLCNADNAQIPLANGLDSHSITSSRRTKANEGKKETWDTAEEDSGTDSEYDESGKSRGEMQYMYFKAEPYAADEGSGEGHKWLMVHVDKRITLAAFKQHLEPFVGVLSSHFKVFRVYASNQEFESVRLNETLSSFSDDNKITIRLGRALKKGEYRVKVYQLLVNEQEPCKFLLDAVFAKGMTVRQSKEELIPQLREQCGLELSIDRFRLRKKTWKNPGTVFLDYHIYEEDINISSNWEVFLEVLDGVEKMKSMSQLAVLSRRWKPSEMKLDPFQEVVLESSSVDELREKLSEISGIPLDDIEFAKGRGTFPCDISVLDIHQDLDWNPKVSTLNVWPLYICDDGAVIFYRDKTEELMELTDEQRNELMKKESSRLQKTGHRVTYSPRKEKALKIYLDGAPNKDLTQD
Summary of the method: as §1

[4] = target: T3, USP48 (UniProt Q86UV5)
T3 sequence (whole entry): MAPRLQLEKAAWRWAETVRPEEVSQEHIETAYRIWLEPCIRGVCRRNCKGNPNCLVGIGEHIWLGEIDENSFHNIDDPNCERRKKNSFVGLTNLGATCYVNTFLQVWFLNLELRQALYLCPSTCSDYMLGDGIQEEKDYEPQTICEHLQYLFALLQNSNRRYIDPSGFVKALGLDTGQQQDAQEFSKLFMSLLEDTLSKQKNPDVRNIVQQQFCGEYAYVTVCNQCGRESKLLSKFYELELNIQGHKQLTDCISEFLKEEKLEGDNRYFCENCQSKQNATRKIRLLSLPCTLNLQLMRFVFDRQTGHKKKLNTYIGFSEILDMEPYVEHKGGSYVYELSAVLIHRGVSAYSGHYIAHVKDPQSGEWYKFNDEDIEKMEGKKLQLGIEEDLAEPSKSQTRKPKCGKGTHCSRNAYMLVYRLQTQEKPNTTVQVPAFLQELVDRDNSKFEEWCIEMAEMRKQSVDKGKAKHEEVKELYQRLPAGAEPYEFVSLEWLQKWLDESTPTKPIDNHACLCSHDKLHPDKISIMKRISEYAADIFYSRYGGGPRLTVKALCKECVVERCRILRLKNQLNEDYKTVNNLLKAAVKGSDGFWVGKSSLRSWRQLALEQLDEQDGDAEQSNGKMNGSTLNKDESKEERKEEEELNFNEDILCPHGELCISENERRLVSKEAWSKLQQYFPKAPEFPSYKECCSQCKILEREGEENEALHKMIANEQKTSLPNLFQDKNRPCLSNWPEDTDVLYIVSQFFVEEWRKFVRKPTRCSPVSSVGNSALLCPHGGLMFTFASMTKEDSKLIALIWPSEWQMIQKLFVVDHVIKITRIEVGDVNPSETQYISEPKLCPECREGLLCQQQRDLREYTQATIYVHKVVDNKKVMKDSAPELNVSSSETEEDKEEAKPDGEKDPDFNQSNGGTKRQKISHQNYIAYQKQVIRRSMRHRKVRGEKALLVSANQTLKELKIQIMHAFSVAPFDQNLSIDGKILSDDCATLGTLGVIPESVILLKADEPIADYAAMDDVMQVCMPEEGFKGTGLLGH
Summary of the method: as §1

[5] = target: T4, USP5 (UniProt P45974)
T4 sequence (whole entry): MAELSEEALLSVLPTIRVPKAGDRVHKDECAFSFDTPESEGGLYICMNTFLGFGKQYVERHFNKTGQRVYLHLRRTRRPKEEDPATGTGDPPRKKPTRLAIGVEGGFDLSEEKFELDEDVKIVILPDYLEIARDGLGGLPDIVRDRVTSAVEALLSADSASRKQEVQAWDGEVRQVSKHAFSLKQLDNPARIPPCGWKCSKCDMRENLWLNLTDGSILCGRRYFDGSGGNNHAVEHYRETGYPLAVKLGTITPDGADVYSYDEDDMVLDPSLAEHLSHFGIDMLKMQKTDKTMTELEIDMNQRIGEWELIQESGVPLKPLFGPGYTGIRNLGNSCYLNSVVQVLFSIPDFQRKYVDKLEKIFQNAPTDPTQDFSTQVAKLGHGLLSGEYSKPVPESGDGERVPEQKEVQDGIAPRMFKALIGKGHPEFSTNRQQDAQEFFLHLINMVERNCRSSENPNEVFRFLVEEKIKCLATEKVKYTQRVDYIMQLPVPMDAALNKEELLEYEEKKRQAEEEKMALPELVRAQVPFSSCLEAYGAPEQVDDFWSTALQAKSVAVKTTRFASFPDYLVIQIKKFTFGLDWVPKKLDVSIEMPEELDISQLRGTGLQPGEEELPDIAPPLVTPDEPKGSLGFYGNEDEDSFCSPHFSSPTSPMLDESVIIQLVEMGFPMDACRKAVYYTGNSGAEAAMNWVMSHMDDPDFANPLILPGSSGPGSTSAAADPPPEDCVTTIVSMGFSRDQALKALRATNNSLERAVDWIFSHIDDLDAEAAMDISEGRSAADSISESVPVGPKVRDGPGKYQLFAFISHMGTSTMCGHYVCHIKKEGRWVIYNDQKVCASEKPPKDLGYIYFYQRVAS
Summary of the method: as §1

[6] = target: USP54 (UniProt Q70EL1)
Summary of the method: as §1

[7] = target: USP7 (UniProt Q93009)
Summary of the method: as §1

[8] = target: T5, USP8 (UniProt P40818)
T5 sequence (whole entry): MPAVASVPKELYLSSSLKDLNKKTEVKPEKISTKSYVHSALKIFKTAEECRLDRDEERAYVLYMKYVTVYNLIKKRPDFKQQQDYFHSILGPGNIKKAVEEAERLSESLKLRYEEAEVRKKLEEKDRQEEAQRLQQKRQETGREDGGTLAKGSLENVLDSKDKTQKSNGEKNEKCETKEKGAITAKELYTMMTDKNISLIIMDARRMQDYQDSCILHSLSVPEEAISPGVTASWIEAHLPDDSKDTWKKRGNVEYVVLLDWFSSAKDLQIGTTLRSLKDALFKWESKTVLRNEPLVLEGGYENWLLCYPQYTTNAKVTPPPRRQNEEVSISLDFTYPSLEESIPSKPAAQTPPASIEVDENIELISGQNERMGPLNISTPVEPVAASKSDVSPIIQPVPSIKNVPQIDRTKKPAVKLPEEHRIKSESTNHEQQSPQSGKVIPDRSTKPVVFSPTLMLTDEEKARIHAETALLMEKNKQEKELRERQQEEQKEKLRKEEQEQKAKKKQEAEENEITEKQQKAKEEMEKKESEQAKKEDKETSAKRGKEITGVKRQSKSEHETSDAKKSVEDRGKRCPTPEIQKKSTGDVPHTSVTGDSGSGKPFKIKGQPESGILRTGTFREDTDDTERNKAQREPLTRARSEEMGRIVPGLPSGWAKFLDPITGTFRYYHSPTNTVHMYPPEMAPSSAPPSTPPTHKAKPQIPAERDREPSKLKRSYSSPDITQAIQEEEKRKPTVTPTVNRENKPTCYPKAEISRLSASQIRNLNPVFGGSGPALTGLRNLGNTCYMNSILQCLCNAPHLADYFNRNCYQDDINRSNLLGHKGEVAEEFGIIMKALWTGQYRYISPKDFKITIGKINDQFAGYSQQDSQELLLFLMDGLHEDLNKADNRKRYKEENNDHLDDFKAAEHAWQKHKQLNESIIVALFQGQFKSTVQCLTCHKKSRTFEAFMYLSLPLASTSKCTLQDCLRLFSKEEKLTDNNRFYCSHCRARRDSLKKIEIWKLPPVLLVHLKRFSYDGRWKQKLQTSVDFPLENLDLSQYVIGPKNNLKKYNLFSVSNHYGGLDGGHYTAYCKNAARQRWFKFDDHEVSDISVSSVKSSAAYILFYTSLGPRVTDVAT
Summary of the method: as §1

[9] = target: USP9X (UniProt Q93008)
Summary of the method: as §1

[10] = target: UniProt O00487
Summary of the method: as §1

Measured: log2 ratio of Biotin-Ahx-Ub-VS probe labelling

Sequence of USP7 (Q93009 whole entry, looked up): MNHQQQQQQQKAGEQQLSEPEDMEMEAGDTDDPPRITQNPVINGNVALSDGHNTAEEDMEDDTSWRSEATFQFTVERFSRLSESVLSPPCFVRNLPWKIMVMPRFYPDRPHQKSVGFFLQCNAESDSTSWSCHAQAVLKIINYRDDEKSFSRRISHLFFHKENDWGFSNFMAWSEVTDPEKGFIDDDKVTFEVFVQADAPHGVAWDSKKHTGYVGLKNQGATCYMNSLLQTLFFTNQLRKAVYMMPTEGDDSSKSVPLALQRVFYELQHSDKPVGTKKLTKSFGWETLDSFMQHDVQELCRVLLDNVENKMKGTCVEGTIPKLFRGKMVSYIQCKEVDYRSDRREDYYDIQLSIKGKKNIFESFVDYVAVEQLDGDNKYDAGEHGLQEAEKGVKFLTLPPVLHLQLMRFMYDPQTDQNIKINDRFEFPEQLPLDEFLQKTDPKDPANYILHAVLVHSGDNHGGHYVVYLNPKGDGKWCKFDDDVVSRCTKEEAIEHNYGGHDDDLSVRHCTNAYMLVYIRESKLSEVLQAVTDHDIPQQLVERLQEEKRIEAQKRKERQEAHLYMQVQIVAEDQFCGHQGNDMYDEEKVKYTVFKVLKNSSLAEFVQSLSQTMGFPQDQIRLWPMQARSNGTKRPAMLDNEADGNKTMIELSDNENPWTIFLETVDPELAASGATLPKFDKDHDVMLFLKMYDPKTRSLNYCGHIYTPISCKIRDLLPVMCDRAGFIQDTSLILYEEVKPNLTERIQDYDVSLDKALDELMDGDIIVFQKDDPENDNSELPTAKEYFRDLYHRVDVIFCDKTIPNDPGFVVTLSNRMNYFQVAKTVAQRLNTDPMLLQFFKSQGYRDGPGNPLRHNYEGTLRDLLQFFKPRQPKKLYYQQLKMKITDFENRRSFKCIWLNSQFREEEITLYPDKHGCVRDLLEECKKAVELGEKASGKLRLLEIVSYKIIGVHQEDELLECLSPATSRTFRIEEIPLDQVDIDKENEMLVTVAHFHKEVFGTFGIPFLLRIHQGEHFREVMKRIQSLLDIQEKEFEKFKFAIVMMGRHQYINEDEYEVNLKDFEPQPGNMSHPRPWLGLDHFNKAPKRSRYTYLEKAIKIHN
Sequence of USP54 (Q70EL1 whole entry): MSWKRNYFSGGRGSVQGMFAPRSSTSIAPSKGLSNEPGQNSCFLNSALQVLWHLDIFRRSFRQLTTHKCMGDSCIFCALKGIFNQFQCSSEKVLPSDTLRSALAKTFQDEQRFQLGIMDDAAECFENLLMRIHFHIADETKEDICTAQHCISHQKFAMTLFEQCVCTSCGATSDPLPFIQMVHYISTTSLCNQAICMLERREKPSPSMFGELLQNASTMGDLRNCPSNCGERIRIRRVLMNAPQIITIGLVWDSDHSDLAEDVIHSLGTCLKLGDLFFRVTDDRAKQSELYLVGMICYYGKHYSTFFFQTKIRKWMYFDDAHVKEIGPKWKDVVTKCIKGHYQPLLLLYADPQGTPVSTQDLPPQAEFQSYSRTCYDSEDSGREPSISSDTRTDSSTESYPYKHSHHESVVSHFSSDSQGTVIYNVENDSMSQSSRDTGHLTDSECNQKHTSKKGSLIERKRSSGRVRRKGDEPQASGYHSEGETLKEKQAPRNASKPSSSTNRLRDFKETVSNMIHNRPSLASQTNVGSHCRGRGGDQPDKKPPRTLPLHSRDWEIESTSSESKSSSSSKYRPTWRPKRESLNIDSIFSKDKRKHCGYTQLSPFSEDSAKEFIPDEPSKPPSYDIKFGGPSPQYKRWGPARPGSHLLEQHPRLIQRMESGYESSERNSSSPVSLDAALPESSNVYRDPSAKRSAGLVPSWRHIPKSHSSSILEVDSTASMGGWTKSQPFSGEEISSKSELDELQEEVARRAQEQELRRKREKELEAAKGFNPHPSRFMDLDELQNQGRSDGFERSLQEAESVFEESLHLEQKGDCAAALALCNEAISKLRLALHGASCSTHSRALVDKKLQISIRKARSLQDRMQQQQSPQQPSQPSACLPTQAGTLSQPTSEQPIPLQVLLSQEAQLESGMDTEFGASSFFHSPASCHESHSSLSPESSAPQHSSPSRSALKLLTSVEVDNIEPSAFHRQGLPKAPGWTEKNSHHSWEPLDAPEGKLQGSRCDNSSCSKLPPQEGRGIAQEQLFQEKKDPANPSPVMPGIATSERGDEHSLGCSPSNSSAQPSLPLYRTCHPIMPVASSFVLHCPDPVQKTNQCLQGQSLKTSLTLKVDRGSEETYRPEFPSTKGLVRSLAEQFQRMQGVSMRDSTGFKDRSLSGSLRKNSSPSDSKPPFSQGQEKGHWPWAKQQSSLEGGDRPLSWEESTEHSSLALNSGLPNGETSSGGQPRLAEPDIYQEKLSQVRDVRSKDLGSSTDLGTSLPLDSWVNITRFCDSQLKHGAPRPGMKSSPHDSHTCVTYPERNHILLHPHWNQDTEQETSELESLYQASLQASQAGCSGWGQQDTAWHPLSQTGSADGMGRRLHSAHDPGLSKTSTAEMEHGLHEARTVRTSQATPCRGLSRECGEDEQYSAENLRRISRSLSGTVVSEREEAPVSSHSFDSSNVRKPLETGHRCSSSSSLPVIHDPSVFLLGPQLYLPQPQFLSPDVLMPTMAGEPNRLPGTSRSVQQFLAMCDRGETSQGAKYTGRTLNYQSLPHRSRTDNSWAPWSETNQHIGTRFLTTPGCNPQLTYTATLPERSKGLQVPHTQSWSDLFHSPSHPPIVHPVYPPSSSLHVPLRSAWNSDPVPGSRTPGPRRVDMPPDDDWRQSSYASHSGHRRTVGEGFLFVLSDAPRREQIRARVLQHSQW
Sequence of UniProt O00487 (O00487 whole entry): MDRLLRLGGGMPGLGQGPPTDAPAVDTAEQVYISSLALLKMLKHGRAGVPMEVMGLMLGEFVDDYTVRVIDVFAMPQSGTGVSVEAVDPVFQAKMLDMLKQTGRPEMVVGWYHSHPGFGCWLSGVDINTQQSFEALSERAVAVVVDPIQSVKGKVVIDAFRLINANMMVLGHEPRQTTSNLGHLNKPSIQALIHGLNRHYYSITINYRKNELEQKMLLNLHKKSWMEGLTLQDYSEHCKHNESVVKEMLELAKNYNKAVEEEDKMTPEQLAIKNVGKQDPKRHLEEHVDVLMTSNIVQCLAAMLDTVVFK
Sequence of USP46 (P62068 whole entry): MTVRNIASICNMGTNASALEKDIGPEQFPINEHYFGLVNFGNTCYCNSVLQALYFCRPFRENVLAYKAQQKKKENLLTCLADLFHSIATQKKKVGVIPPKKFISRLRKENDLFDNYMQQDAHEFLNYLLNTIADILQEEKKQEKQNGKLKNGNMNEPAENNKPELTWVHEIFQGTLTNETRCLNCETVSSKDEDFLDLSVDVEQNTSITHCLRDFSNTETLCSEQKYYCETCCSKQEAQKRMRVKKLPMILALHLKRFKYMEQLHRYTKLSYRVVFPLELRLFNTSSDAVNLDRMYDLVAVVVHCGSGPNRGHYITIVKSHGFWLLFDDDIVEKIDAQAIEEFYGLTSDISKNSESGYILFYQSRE

Cc1nc(CNC(=O)CCl)c2ccccn12.Cl
inactive: [1] 0.298 | [2] 0.0871 | [3] -0.0462 | [4] 0.164 | [5] 0.133 | [6] -0.0547 | [7] -0.157 | [8] -0.312 | [9] -0.222 | [10] 0.0442
